Screening data: PubChem BioAssay, National Center for Advancing Translational Sciences (NCATS)
Gal4-VP16 FLuc: counter-screen for ROR gamma inhibitors: Gal4-VP16 reporter | actives 3.5% (n = 310,000) | AID 2546 | Potency, µM (doses to about 53.6 µM), inactives show at the top dose activity, negative = inhibition, most hits filed as inhibitors | Drosophila S2 Gal4-VP16 UAS-luciferase, luminescence, 20 h;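 further: Gal4-VP16 expression switched on by copper sulfate through the metallothionein promoter; nearly all actives have a fitted effect of over 50% in size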
TDP1 cell noCPT: qHTS for Inhibitors of human tyrosyl-DNA phosphodiesterase 1 (TDP1): qHTS in cells in absence of CPT; DT40 Tdp1-/- hTDP1 cells, no CPT, ATP luminescence, 48 h; Potency, µM (top dose mostly 46.2 µM), for the others: at the top dose activity change, negative = growth inhibition, actives largely listed as inhibitors; actives 15% (n = 420,000); AID 686978, 2013; further: nearly all actives have a fitted effect of over 55% in size
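Stably hTDP1-transfected Tdp1-null chicken DT40 cells were treated with library compounds minus camptothecin and grown for at least 48 hr at 37 °C, after which cellular ATP was quantified by luminescence.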
DT40 TDP1 CPT: DT40-hTDP1 cell growth loss with CPT; chicken DT40 Tdp1-/-;hTDP1 cells + 20 nM CPT, ATP luminescence, 48 h; Potency, µM (doses to about 46.2 µM), for inactives: at the top dose activity change, negative = growth inhibition, usual class: inhibitors; actives 12% (n = 420,000); further: nearly all actives have a fitted effect of over 55% in size
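Cell growth measured by CellTiter-Glo luminescence after a minimum 48 h, 37 C compound exposure with 20 nM CPT in Tdp1-knockout DT40 cells stably expressing hTDP1, seeded 400/well; qHTS titration format.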
RORgamma inh: inhibitors of mouse ROR gamma transcriptional activity. Potency, µM (top dose mostly 53.6 µM), for the others: at the highest dose activity change, negative = inhibition, hits mostly inhibitors. actives 5.4% (n = 310,000). P51450. AID 2551. Drosophila S2 Gal4-RORgamma UAS-luciferase reporter, 20 h; further: nearly all actives have a fitted effect of over 60% in size
Target sequence (P51450 whole entry, looked up, the tested form may be a part): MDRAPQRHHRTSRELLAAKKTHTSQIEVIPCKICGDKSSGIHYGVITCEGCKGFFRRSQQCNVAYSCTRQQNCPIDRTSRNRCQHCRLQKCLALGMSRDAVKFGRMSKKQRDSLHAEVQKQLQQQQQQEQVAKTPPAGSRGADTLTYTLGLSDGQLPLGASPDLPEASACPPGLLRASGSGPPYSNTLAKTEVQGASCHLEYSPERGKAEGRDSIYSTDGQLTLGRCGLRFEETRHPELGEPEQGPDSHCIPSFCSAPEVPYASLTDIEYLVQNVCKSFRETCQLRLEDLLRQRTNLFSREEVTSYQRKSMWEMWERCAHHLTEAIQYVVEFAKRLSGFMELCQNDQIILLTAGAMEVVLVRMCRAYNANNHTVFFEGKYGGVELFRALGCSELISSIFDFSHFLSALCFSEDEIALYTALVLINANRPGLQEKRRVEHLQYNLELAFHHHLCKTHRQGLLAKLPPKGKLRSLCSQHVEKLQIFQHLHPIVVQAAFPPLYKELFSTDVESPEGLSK
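Using a luciferase readout, inhibitors were identified by reduced reporter activity in Drosophila cells coexpressing a copper-inducible Gal4–ROR gamma fusion and UAS-driven Photinus luciferase, incubated 20 hr after 700 uM copper sulfate.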
TDP1 block: blocks human tyrosyl-DNA phosphodiesterase 1. actives 0.28% (n = 350,000). Q9NUW8. recombinant TDP1, AlphaScreen DNA substrate cleavage. Potency, µM (doses to about 130 µM), for the others: top-dose activity change, negative = inhibition, hits mostly inhibitors; further: nearly all actives have a fitted effect of over 40% in size
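Here, a 5' biotin and 3' phosphotyrosine-FITC DNA oligonucleotide reports Tdp1 activity: intact substrate bridges AlphaScreen beads, while cleavage leaves a 3' phosphate and drops signal. All incubations at room temperature.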
The depositor's hits bear a star; ? = inconclusive; / = no result given; [ ] = dose if it differs, or a comment. Hits are enriched below; roughly 19% of the tested compounds scored in any of these assays. The call rests on the fitted dose curve; in most records, active means well fitted curve in the direction sought with a large enough effect; inconclusive means small, poorly fitted or top-dose-only effect, or another doubt; inactive means no such curve, though single readings can be large; an effect the other way counts as inactive or inconclusive. On the % scale 0 is the no-effect control and ±100 the full control effect; potency means the concentration at half of the fitted maximal effect.

SMILES | Gal4-VP16 FLuc | TDP1 cell noCPT | DT40 TDP1 CPT | RORgamma inh | TDP1 block
COc1ccc(/C=N/NC(=O)c2ccc(O)cc2O)cc1CSc1ccccn1 | 2µM* | ? | -9.5% | 0.0891µM* | 2.3%
CC(C)c1nn(-c2cc(C(F)(F)F)ccn2)c(=O)o1 | 3.6% | -1.3% | 1.4% | 20.6% | 1.3%
N#Cc1cnn(-c2nc(SCc3ccccc3)nc3sc4c(c23)CCCC4)c1N | 12.4% | 3.7% | -19.9% | -35.6% | 2.5%
S=C(Nc1cccnc1)NC1CCCCCCC1 | 22.4µM* | -28.7% | 0.8% | ? | 2.3%
Cc1cc(NC(=O)c2c(F)cccc2Cl)n(-c2nc3ccccc3[nH]2)n1 | 7.08µM* | 23.1µM* | ? | 4.47µM* | 8.1%
CCOC(=O)N1CCc2c(sc3c2c(=O)n(CCc2ccccc2)c(=O)n3CC(=O)Nc2ccccc2C)C1 | / | 8.2µM* | 8.2µM* | / | 6.4%
COc1ccc(CCNC(=O)c2nc(SCc3ccc(C)cc3)ncc2Cl)cc1OC | / | 10.3µM* | 11.6µM* | / | 2.3%
CCc1cc2c(=O)c(-c3ccc4c(c3)OCCO4)coc2c(CN2CCCCC2C)c1O (stereo not given) | -4.2% | 1.46µM* | 1.84µM* | 31.3% | 7.7%
Cc1ccc(/C=C/C(=O)Nc2cccc3ncccc23)o1 | ? | ? | ? | ? | 1.1%
CCN(C(=O)COc1ccc(C(C)=O)cc1)c1cccc2ccccc12 | / | ? | 14.6µM* | / | -0.1%
CCNC(=S)N/N=C/c1ccc(OCc2ccc(C(=O)OC)cc2)cc1 | ? | ? | -18.1% | 3.16µM* | 3.0%
CCOC(=O)c1ccccc1NC(=O)CN(c1ccccc1C)S(C)(=O)=O | 7.0% | 16.4µM* | ? | -5.6% | -0.5%
O=C1CCCC2=C1C(c1c(Cl)nc3sccn13)C1=C(CCCC1=O)N2 | 9.2% | / | / | 35.7% | 4.2%
CCC(=O)N1CCN(c2ccc(NC(=S)NC(=O)c3cccc([N+](=O)[O-])c3)cc2)CC1 | ? | ? | ? | ? | 8.7%
CC(C(=O)Nc1ccc(Cl)cc1)c1ncc(C(F)(F)F)cc1Cl (stereo not given) | ? | ? | ? | ? | 3.2%
C=CS(=O)(=O)N(Cc1ccccc1Br)[C@H](CO)CC(C)C | / | 10µM* | 23.1µM* | / | /
CCOc1ccc2nc(NC(=O)c3cccc(-c4cc5ccccc5oc4=O)c3)sc2c1 | 11.2µM* | 23.1µM* | ? | 11.2µM* | 3.5%
O=C(N/N=C/c1cc(Cl)cc(Cl)c1O)c1ccncc1 | ? | 14.6µM* | 6.51µM* | 3.16µM* | 11.0%
Cn1c(NCc2ccccc2F)nc2cc(-c3cccc(Cl)c3)sc2c1=O | / | 20.6µM* | 14.6µM* | / | /
CC1(C)CC(=O)C(/C=N/c2ncccc2C(=O)O)=C(O)C1 | -8.1% | -1.3% | -27.8% | -41.7% | 9.0%
Cc1cccc(OCc2n[nH]c(=S)n2Cc2ccccc2)c1 | ? | -27.1% | 1.1% | 2µM* | -2.5%
CCCOc1ccc(CSC(CC(=O)O)C(=O)O)cc1 (stereo not given) | -3.3% | -4.3% | 0.8% | -13.8% | 4.0%
CCN(CC(=O)Nc1ccc(OC)cc1)CC(=O)Nc1sc2c(c1C(=O)OC)CCCC2 | / | ? | ? | / | -0.4%[56.1 µM]
Cc1ccc(C)c(N2CCN(C3C(=O)Nc4ccccc4-n4nnnc43)CC2)c1 (stereo not given) | / | 16.4µM* | 20.6µM* | / | /
CC(C)CN1CCC(=O)N([C@H](CSc2ccc(Br)cc2)Cc2ccccc2)CC1 | -5.2% | 18.4µM* | 14.6µM* | 34.9% | -2.4%
SMILES | Gal4-VP16 FLuc | TDP1 cell noCPT | DT40 TDP1 CPT | RORgamma inh | TDP1 block
COc1ccc(NC(=O)Cn2nnc(-c3ccccc3)c2COc2ccc3ccccc3c2)cn1 | / | 23.1µM* | 20.6µM* | / | /
COC(=O)CN(c1cc(OC)ccc1OC)S(=O)(=O)c1ccc(OC)c(OC)c1 | -2.7% | -27.9% | -5.6% | 15.6% | 0.0%
CCOc1ccc2nc(NC(=O)CSC3=NCCS3)sc2c1 | -17.7% | ? | 23.1µM* | 14.1µM* | 0.0%
NC(=S)Nc1ccc2cc[nH]c2c1 | 0.2% | -1.6% | 7.4% | 5.3% | 0.0%
Oc1ccccc1-c1nc(NC2CCCC2)c2ccccc2n1 | 0.8% | -23.9% | 1.7% | -36.0% | /
COc1ccc(CNC(=O)CCn2c(=O)c3cccn3c3ccc(F)cc32)cc1 | -6.4% | ? | ? | 6.6% | 1.6%
CCOc1ccc(C(=O)COC(=O)Cn2[nH]c(=O)c3ccccc3c2=O)cc1 | / | -2.9% | 2.4% | / | /
Cc1ccccc1C(=O)N1CCN(c2ccc(NC(=O)c3cccc(OC(C)C)c3)cc2)CC1 | ? | 3.26µM* | 3.66µM* | 44.8% | 5.8%
Cn1cccc1/C=C(/C#N)C(N)=S | -13.6% | -18.8% | -5.1% | 1.4% | 5.3%
Nc1nnnn1/N=C/c1cccc(OCc2ccccc2Cl)c1 | ? | ? | 25.9µM* | ? | 0.0%
CC(C)(C)c1csc(NC(=O)c2ccccc2O)n1 | 2.51µM* | ? | -22.6% | ? | /
COc1cccc(/C=C2\Oc3cc(OCC(=O)N4CCCC4)ccc3C2=O)c1OC | -0.5% | ? | ? | -39.5% | 6.8%
Cc1cc(NC(=O)c2ccccc2F)n(-c2nc3ccccc3[nH]2)n1 | 4.47µM* | ? | ? | 1.12µM* | 3.2%
Clc1ccc(-c2cn(-c3ccccc3)c3[n+]2CCS3)cc1 | -3.7% | 6.51µM* | ? | -13.4% | 0.0%
CC12CCC(C(=O)N(CC(=O)O)C1=O)C2(C)C (stereo not given) | 6.0% | 2.1% | 1.1% | -8.8% | 0.0%
O=C(Nc1ccc(F)cc1F)N1CCN(c2ccc(Cl)c(Cl)c2)CC1 | / | 4.61µM* | 6.51µM* | / | 6.1%
CCc1cc2c3c(c1)C1(C(=O)N3C(C)(C)C=C2C)C(C#N)=C(N)Oc2[nH]c(=O)[nH]c(=O)c21 (stereo not given) | ? | 3.26µM* | 3.26µM* | -41.7% | 5.4%
O=S(=O)(c1ccc(F)c(F)c1F)N1CCN(C(=S)NC2CC3CCC2C3)CC1 (stereo not given) | -2.0% | 1.7% | -21.1% | ? | -3.7%
COc1ccc(-c2cc(C(=O)N3CCCC3)c3ccccc3n2)cc1OC | -13.0% | -12.5% | -24.1% | 2.0% | 2.8%
CCCCCC(=O)N(CN1C(=O)CCC1=O)c1ccccc1 | 12.0% | -1.1% | 2.2% | 17.8% | 6.2%
CCOC(=O)N1CCN(Cc2nc(-c3cccc(C)c3)no2)CC1 | 4.7% | -27.3% | ? | ? | -1.1%
CO/N=C(/C(=O)N[C@@H]1C(=O)N2C(C(=O)O)=C(CSc3cnns3)CS[C@H]12)c1csc(N)n1 | 1.0% | / | / | 15.5% | /
